# From PubChem BioAssay
# FLuc modulator – firefly luciferase modulation, counter-screen for miR-21 project | purified FLuc, Km substrates, luminescence inhibition | Potency, µM (series often up to 57.5 µM), for inactives: at the top dose activity change, negative = inhibition, usual class: inhibitors | hit rate 6.9% among 360,000;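 also: plate controls were vehicle for no effect and reference inhibitor for full effect; nearly all actives have a fitted effect of over 55% in size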
#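 Purified P. pyralis luciferase, 10 nM final, with Km-level 10 uM D-luciferin and 10 uM ATP in 50 mM Tris acetate pH 7.5, 10 mM Mg acetate, 0.01% Tween-20, 0.05% BSA; 6-point qHTS titration about 60 µM downward; luminescence read.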
# NPC1 promoter act – activates the NPC1 promoter; Huh7 NPC1 promoter luciferase reporter, 24 h; Potency, µM (highest dose often 9.22 µM), without a hit: at the highest dose activation, hits mostly activators; hit rate 2.4% among 320,000; also: % of control where 0% means no effect; nearly all actives have a fitted effect of over 60% in size
#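 NPC1 promoter–luciferase Huh7 cells; 24 h compound; luminescence.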
# Rab9 promoter act – activators of Rab9 promoter | Huh7 Rab9 promoter-luciferase reporter, luminescence, 24 h | Potency, µM (titrated, usually from 9.22 µM), for the others: at the top dose activation, negative = inhibition, hits mostly activators | hit rate 2.8% among 320,000 | AID 485297; also: % of control where 0% means no effect; nearly all actives have a fitted effect of over 60% in size
#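 Stable Rab9-luc Huh7, 1500 cells/well, 2 h settle; cmpd in DMSO, 24 h, 37 °C/5% CO2; luciferase reagent 10 min RT; luminescence.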
# ELG1 genotox – inducers of genotoxicity in HEK293T ELG1-luciferase cells. HEK293T ELG1-luciferase reporter, luminescence, 16 h. Potency, µM (titrated, usually from 46 µM), without a hit: at the highest dose activity change, positive = activation, hits mostly activators. hit rate 1.3% among 330,000; also: % of control where 0% means no effect; nearly all actives have a fitted effect of over 60% in size
#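 After overnight (16 hr) compound treatment at 37 °C, ELG1-luciferase HEK293T cells were lysed with ONE-Glo; luminescence quantified 30 min later at room temperature.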
# SMN2 splice up – enhancers of SMN2 splice variant expression | HEK293 SMN2-luciferase splicing reporter, luminescence, 30-36 h | Potency, µM (series often up to 46.1 µM), for inactives: at the highest dose activity change, positive = activation, actives largely listed as activators | hit rate 2.8% among 210,000; also: % of control where 0% means no effect; nearly all actives have a fitted effect of over 55% in size
#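 HEK293 cells carry an SMN2 […]–luciferase reporter in which exon 7 inclusion puts luciferase in frame. Cells were plated 10-12 h before compound addition, then incubated 30-36 h at 37C. ONE-Glo luminescence was read; sodium butyrate at 4.5 mM final served as control.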
# ELG1 DNA repair – ELG1-dependent DNA repair inhibition. HEK293T ELG1-luciferase reporter, luminescence, 16 h; DNA damage induced by 5-fluorouridine. Potency, µM (doses to about 46.1 µM), inactives show at the top dose activity change, negative = inhibition, usual class: inhibitors. hit rate 2.3% among 330,000. AID 504467; also: % is scaled to controls: 0 for no effect and ±100 for the full control effect; nearly all actives have a fitted effect of over 55% in size
#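 Overnight (16 hr) co-exposure of 2,000 cells/well to 5-fluorouridine and compound at 37 °C preceded detection. Luciferase was quantified via ONE-Glo luminescence; loss of signal denotes inhibition.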
# ELG1 FLuc counter – luciferase inhibition in cell-free luciferin readout for ELG1 hits. hit rate 3% among 350. Potency, µM (series often up to 46.1 µM), inactives show at the highest dose activity change, negative = inhibition, actives largely listed as inhibitors. AID 624247. shares compounds with ELG1 DNA repair. cell-free firefly luciferase luminescence counter-screen, ViewLux; also: % is scaled to controls: 0 for no effect and ±100 for the full control effect
# ELG1-Luc inh – confirmation of human ELG1-dependent DNA repair inhibitors; shares compounds with ELG1 DNA repair; HEK293T ELG1-luciferase levels, luminescence; cells co-treated with 5-fluorouridine; Potency, µM (doses to about 46.1 µM), for inactives: top-dose activity change, negative = inhibition, most hits filed as inhibitors; hit rate 68% among 670; AID 624248; also: % is scaled to controls: 0 for no effect and ±100 for the full control effect; nearly all actives have a fitted effect of over 55% in size
# Target sequence (Q96QE3 whole entry, looked up): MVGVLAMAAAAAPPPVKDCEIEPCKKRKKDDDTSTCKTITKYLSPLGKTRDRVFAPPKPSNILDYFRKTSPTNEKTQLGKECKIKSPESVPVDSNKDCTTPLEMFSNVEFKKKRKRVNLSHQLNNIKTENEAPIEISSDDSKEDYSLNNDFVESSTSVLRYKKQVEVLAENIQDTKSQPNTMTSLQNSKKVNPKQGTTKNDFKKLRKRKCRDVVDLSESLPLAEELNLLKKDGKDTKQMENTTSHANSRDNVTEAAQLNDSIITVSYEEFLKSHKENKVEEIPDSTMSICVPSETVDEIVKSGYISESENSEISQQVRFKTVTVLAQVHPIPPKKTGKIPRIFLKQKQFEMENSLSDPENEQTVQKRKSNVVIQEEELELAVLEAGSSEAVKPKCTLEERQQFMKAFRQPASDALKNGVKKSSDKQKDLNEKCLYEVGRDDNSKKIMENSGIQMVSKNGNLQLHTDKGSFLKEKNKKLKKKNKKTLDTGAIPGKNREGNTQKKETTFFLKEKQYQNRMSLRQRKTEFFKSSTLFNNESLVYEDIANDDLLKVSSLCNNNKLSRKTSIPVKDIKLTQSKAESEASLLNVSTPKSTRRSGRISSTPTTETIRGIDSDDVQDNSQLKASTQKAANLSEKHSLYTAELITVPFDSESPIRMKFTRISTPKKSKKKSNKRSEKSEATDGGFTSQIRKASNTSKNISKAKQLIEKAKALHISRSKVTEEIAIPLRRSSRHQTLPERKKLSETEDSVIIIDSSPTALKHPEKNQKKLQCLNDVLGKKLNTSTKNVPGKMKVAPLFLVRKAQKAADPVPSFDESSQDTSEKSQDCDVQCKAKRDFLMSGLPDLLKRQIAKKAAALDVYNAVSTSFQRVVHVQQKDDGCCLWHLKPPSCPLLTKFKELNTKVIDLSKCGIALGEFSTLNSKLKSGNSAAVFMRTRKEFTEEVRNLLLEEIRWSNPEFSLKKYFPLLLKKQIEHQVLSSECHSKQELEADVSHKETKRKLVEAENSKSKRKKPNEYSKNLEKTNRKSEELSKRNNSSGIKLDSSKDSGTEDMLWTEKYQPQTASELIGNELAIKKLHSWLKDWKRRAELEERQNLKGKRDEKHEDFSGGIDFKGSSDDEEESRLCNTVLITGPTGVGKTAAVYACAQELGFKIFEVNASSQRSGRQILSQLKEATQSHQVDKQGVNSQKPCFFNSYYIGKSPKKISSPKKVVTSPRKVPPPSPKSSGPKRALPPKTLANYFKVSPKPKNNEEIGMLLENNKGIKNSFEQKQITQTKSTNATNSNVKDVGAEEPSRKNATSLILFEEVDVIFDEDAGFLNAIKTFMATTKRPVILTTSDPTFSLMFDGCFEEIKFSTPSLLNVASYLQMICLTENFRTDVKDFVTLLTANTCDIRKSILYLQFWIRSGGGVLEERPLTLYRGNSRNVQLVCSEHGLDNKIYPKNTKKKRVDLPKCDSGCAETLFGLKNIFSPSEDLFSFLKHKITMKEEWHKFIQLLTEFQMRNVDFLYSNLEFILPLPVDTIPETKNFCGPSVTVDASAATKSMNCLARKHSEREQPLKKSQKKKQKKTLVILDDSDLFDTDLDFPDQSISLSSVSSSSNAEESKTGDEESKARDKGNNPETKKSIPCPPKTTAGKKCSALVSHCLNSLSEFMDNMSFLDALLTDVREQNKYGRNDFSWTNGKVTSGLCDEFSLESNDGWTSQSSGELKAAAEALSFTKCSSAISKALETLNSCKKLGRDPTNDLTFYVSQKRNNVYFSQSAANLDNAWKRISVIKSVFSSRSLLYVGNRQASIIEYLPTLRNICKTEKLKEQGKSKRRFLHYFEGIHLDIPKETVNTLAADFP
# ELG1 MMS Luc – confirmation of human ELG1 repair inhibitors, MMS stimulated; AID 624249; Potency, µM (highest dose often 46.1 µM), inactives show top-dose activity change, negative = inhibition, actives largely listed as inhibitors; HEK293T luciferase-tagged ELG1 level, MMS stimulated; hit rate 53% among 670; shares compounds with ELG1 DNA repair; also: % is scaled to controls: 0 for no effect and ±100 for the full control effect; nearly all actives have a fitted effect of over 60% in size
# ELG1 5FU viab – confirmation of ELG1 repair inhibitors: viability with 5FU; shares compounds with ELG1 DNA repair; cell viability with 5-FU, ELG1-dependent repair; Potency, µM (highest dose often 46.1 µM), without a hit: at the highest dose activity change, negative = viability loss, hits mostly cytotoxic; 670 tested, under 10 active; AID 624250;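 also: ELG1-luc HEK293T cells cotreated with 5-fluorouridine at 10 µM final; viability measured 16 h after compound addition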
# ELG1 MMS viab – confirmation of ELG1 repair inhibitors: viability with MMS. Cell viability with MMS, ELG1-dependent DNA repair. AID 624251. Potency, µM (top dose mostly 46.1 µM), without a hit: at the highest dose activity change, negative = viability loss, most hits filed as cytotoxic. hit rate 33% among 670. shares compounds with ELG1 DNA repair;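 also: ELG1-luc HEK293T cells co-treated with 10 µM MMS; viability read 16 h after compound addition; % is scaled to controls: 0 for no effect and ±100 for the full control effect; nearly all actives have a fitted effect of over 60% in size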
# ELG1 unstim viab – affects unstimulated cell viability, ELG1 hit counter-screen | hit rate 8% among 900 | cell viability counter-screen, unstimulated, luminescence | shares compounds with ELG1 DNA repair | AID 624252 | Potency, µM (top dose mostly 45.9 µM), for inactives: at the highest dose activity change, negative = loss of viability, actives largely listed as cytotoxic;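 also: compound exposure lasted 16 hours before reading; % is scaled to controls: 0 for no effect and ±100 for the full control effect; nearly all actives have a fitted effect of over 55% in size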
# FLuc enzyme – counter-screen for ELG1 repair inhibitors: firefly luciferase inhibition | hit rate 10% among 350 | shares compounds with ELG1 DNA repair | purified firefly luciferase, luminescence counter-screen | Potency, µM (highest dose often 57.5 µM), for the others: top-dose activity, negative = inhibition, hits mostly inhibitors | AID 624253; also: % is scaled to controls: 0 for no effect and ±100 for the full control effect
# An asterisk follows results filed as active; ? = inconclusive; / = no result shown; [ ] = remark or other dose. Rows were chosen to be rich in hits. Some 9.2% of all compounds tested hit in one or more screens of this group. Calls follow the shape of the dose curve; as a rule, active = well fitted curve in the direction sought with a large enough effect; inconclusive = small, poorly fitted or top-dose-only effect, or another doubt; inactive = no such curve, though single readings can be large; an effect the other way counts as inactive or inconclusive. Potency is read from the fitted curve at half-maximal effect.
SMILES,FLuc modulator,NPC1 promoter act,Rab9 promoter act,ELG1 genotox,SMN2 splice up,ELG1 DNA repair,ELG1-Luc inh,ELG1 MMS Luc,ELG1 5FU viab,ELG1 MMS viab,ELG1 unstim viab,others
COc1ccc(CCNC(=O)CNC(=O)c2ccc(Br)o2)cc1OC,4%,-1%,-10%,2%,/,17%,/,/,/,/,/,
CCCCNC(=O)CCc1c(C)nc2nc(-c3cc(OC)cc(OC)c3)nn2c1C,0%,0%,9%,1%,24%,2.3µM*,?,1%,?,?,8%,
Cc1ccc(-c2nc3c(c(SCC(=O)Nc4cccc(C(=O)O)c4)n2)Cc2cccc(C)c2O3)cc1,?,8%,-2%,/,7%,/,76%,77%,7%,?,5%,ELG1 FLuc counter=72%;FLuc enzyme=?
CCCN(CCC)CCCNC(=O)c1sc2nc3n(c(=O)c2c1C)CCC3,-11%,/,/,/,/,/,/,/,/,/,/,
CCOC(=O)CC(NC(=O)CCc1c(C)nc2c(c1C)c(=O)n(C)c(=O)n2C)c1ccc(OCC)c(OC)c1 (centres undefined),-2%,/,/,/,2%,/,/,/,/,/,/,
CN(CC(=O)NCCc1ccc(S(N)(=O)=O)cc1)S(=O)(=O)c1ccc(Br)s1,-1%,-2%,-4%,-3%,/,-5%,/,/,/,/,/,
O=C(NCc1ccc2c(c1)OCO2)c1cnc2n(c1=O)CCS2,-1%,3%,-6%,-1%,7%,13%,/,/,/,/,/,
COc1ccc2c(c1)c(CC(=O)Nc1ccccc1OC)c(C)n2C(=O)c1ccc(Cl)cc1,-2%,-4%,-6%,1%,-38%,-20%,10µM*,?,?,?,-3%,ELG1 FLuc counter=3%;FLuc enzyme=3%
COc1ccc(NC(=S)NC(=O)Cc2ccccc2)c(OC)c1,-5%,1%,5%,0%,/,?,/,/,/,/,/,
O=C1NC[C@H](c2ccccc2)OC(=O)[C@@H](Cc2ccc(F)cc2)C/C=C\C[C@H]1CC(=O)N(CCO)Cc1ccccc1,/,/,/,-6%,/,2.6µM*,7.9µM*,13µM*,?,?,?,
FC(F)(F)Oc1ccc2c(c1)NC(c1ccncc1)=NC(c1cccs1)=N2,-16%,/,/,/,-3%,/,/,/,/,/,/,
CC1CN(C(=O)COC(=O)/C=C/c2cccc([N+](=O)[O-])c2)CC(C)O1 (centres undefined),/,/,/,-6%,/,1.5µM*,-17%,?,-5%,?,?,
O=C(O)c1cccc(Nc2nc(N3CCOCC3)nc(N3CCOCC3)n2)c1,3%,-5%,-8%,-6%,23%,-1%,0%,23%,-1%,-4%,-7%,ELG1 FLuc counter=21%;FLuc enzyme=-9%
COc1ccc(S(=O)(=O)N(CC(=O)NC(C)c2ccccc2)c2ccc(C)cc2)cc1OC (centres undefined),-3%,/,/,/,2%,/,/,/,/,/,/,
Cc1cccc(-n2c(N)c(-c3nc4ccccc4n3C)c3nc4ccccc4nc32)c1,3%,-6%,-5%,0%,-15%,1.8µM*,2.2µM*,5%,?,-4%,?,
Oc1cc2cc(-c3csc(-c4ccc(F)cc4)n3)cc3c2n1CCC3,/,/,/,/,/,/,/,/,/,/,1%,
CN(C)c1ccc(C(CNC(=O)c2ccc(C(C)(C)C)cc2)N2CCOCC2)cc1 (centres undefined),5%,/,/,/,/,/,/,/,/,/,/,
O=C(NCc1cccnc1)c1ccc(NC(=O)c2ccc(Br)cc2)cc1,-4%,-11%,-23%,17%,/,2.3µM*,-10%,0.025µM*,5%,0.025µM*,-1%,
CC1CCC(NC(=O)CCS(=O)(=O)c2ccc3c(c2)NC(=O)C(C)S3)CC1 (centres undefined),1%,0%,2%,0%,/,1%,/,/,/,/,/,
Cc1ccc(S(=O)(=O)N2CCc3nc(-c4ccccc4)c4c(c3C2)CO[C@@H](C)C4)cc1,/,/,/,/,1%[9.22 µM],/,/,/,/,/,/,
COc1cccc(N2C(=O)C(c3ccccc3)=C(c3nc4ccccc4s3)C2NC(C)=O)c1 (centres undefined),6%,-4%,-4%,-1%,25%,2.3µM*,3.2µM*,3%,?,-2%,-3%,ELG1 FLuc counter=3%;FLuc enzyme=-16%
O=C1C2C3C=CC(C4CC34)C2C(=O)N1/N=C/c1ccc([N+](=O)[O-])s1 (centres undefined),-20%,?,?,9%,16%,?,/,/,/,/,/,
CCOc1cc(C=O)ccc1OCC(=O)N1CCCC1,2%,-10%,-3%,0%,/,12%,/,/,/,/,/,
Cn1c(=O)c2c(nc(CN3CCc4ccccc4C3)n2Cc2ccccc2F)n(C)c1=O,2%,0%,-8%,-11%,-45%,?,8.9µM*,-28%,?,9%,-15%,
CCOc1ccc(NC(=O)CN(C)C(=O)C2CCN(c3ncnc4sc(C)c(C)c34)CC2)cc1OCC,2%,1%,-3%,-19%,/,15µM*,16µM*,25µM*,?,?,-14%,ELG1 FLuc counter=?;FLuc enzyme=1%
CCN(CC(=O)Nc1c(C(=O)OC)[nH]c2ccc(C)cc12)c1ccc2c(c1)OCO2,-3%,2%,-6%,-11%,/,4.6µM*,7.1µM*,?,?,-1%,?,
NC(=O)c1cccnc1Nc1ccccc1Cl,?,3%,1%,14%,-19%,?,/,/,/,/,/,
CCn1nnc2cc(C(=O)Nc3cccc(Cl)c3)ccc21,2%,/,/,/,/,/,/,/,/,/,/,
